Experimental findings from PubChem BioAssay (NCI) are described below.

SMILES strings stand for the structures. The panel holds about 83,000 compounds, 20% with a hit somewhere; the sample as a whole holds those more often.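 Method: cells in 96-well plates; compound added at one concentration; 48 h incubation; percent growth measured; values under 10 scored active.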 Active and inactive are the calls of the source.

The test system of the experiment is MOLT-4 leukemia. Nature of the experiment: NCI-60 one-dose screen, 48 h (100 = growth as untreated, 0 = no growth, -100 = all killed). As to conditions: 10 µM unless noted. As for the experimental part: Growth inhibition of the MOLT-4 human tumor cell line is measured as a screen for anti-cancer activity. Cells are grown in 96 well plates and exposed to the test compound for 48 hours. Compounds are tested at a single concentration, which is 10^-5 M for most compounds. The reported endpoint is percent growth (GI% or GIPRCNT), where numbers from 0 - 100% represent growth inhibition, and numbers from -100% - 0 represent cell death. For example, a value of 40 represents 60% growth inhibition. A value of 0 means no net growth occurred over the course of the experiment. A value of -40 indicates 40% of cells at the beginning of the experiment died by the end of the experiment. A value of -100 means all cells are dead at the end of the experiment.
NCI-60 Human Tumor Cell Lines Screen was performed using the standard one-dose NCI protocol, which is described in more detail at https://dtp.cancer.gov/discovery_development/nci-60/default.htm.
Compounds with GIPRCNT values below 10 were considered active. Activity score was based on GIPRCNT using the following formula: […]
Score is 0 for GIPRCNT values of 100 or above, 50 for GIPRCNT values of 0, and 100 for GIPRCNT values of -100.
For `CCCCCCCCn1ccc2cc(NC(=O)Cn3cc(CN4CCC(C)CC4)nn3)ccc21`, the growth is 3.1% (active).

For the molecule `COc1cccc(/C=C/C(=O)c2cc3c(N)c(C(=O)Nc4ccccc4C)sc3nc2C)c1`, the growth was 32.6% (inactive).

Turning to `COc1ccc(Cl)cc1Nc1nc(C(F)(F)F)ccc1C(=O)N/N=C/c1ccccc1Cl`, the growth is 3.07% (active).

Turning to `COc1ccc2nc3cc(Cl)ccc3c(NCCN)c2c1`, the growth is -40.9% (active).

On to `COc1ccccc1NC(=O)c1ccc(/C=C/C(=O)c2nccn2C)cc1`, for which the growth is 0.601% (active).

For `CN1CCN(C(=O)c2cc(-c3ccc4ncnc(N5CCc6cc(F)c(Cl)cc65)c4c3)cnc2N)CC1`, the growth was 1.54% (active).

With `CCn1cc(C(=O)N/N=C/c2ccc(Br)cc2)c(=O)c2cc(F)c(N3CCNC(C)C3)c(F)c21` (stereo not given), the growth was 22% (inactive).

Consider `CCOC(=O)c1n[nH]n2c1nc(=O)c1cnn(C)c12`, for which the growth was 99.7% (inactive).

As for `COc1cc2c(cc1O)[C@@]1(C)[C@H](c3ccccc3Br)OC(=O)N1CC2`, the growth is 90.8% (inactive).

In the case of `CCOC(=O)C(=Cc1cccc(C#N)c1)C(=O)OCC`, the growth was 50% (inactive).

On to `COc1ccc2nc(SCC(=O)Nc3ccccc3C)[nH]c2c1`, for which the growth was 88.8% (inactive).

Take `O=C(Nc1ncc(Cc2ccccc2Cl)s1)c1cccs1`: the growth is 61.7% (inactive).

On to `CN(CCC#N)c1ccc(/C=C2\NC(=O)NC2=O)cc1`, for which the growth is 92% (inactive).

Regarding `COc1ccc(C(O)c2cc3c(N)c(C(=O)Nc4cccc(Cl)c4)sc3nc2C)cc1` (stereo not given), the growth is 15.4% (inactive).

On to `CN(C)c1ccc(/C=C/C(=O)c2ccccc2)cc1`, for which the growth is 76.3% (inactive).

In the case of `CN(C)c1ccc(/C=C/C(=O)c2ccc(Nc3nc(Nc4ccc(F)cc4)nc(Nc4ccc(Cl)cc4)n3)cc2)cc1`, the growth was -3.06% (active).

In the case of `COc1cccc(Nc2ccnc3[nH]c4ccc([N+](=O)[O-])cc4c23)c1`, the growth was 48.7% (inactive).

Consider `Brc1ccc(-c2cnc3nonc3n2)cc1`, for which the growth is 37.5% (inactive).

In the case of `COC(=O)C1=Nc2ccc(F)cc2/C1=C\c1sc(Nc2ccc(O)cc2)nc1O`, the growth is 30.4% (inactive).

Consider `c1ccc(CNc2ccc3nc(CCC4CCCCC4)[nH]c3c2)cc1`, for which the growth was 51.2% (inactive).

With `COc1cc(/C=C2\C(=O)N(c3c(Cl)cccc3Cl)c3ccccc32)cc(OC)c1OCCCCCCn1c2ccccc2c(=O)c2ccccc21`, the growth was 90% (inactive).

In the case of `CCN(CC)S(=O)(=O)c1ccc(S(=O)(=O)N2CCC[C@@H](C(=O)N3CCN(C(=O)OC(C)(C)C)CC3)C2)cc1`, the growth was 60.8% (inactive).

With `COc1cc(OC)cc(C2C(C#N)=C(N)Oc3c2ccc2ccc(O)cc32)c1` (stereo not given), the growth was 7.26% (active).

In the case of `CN(C)c1ccc(/C=C2/C=C(c3ccccc3)OC2=O)cc1`, the growth is 49.7% (inactive).

As for `COc1ccc(C(c2cc(OC)c(OC)c(OC)c2)N2CCN(Cc3ccccc3)CC2)cc1` (stereo not given), the growth is 53.5% (inactive).

With `Cc1ccc(/C=C(\C#N)C(=O)Nc2ncc(Cc3cc(Cl)ccc3Cl)s2)o1`, the growth is 40.7% (inactive).

On to `CCCCc1oc2ccccc2c1C(=O)c1ccc(O)cc1`, for which the growth is 59.7% (inactive).

For `O=C(N/N=C/c1ccc([N+](=O)[O-])cc1)c1ccc2nc(-c3ccc(Cl)cc3)[nH]c2c1`, the growth was 4.24% (active).

Consider `O[C@@H](c1cc(C(F)(F)F)nc2c(C(F)(F)F)cccc12)[C@H]1CCCCN1`, for which the growth is 31.8% (inactive).

In the case of `O=C1OCC2=C1C(c1cccc(F)c1)c1cc3c(cc1N2CCO)OCO3` (stereo not given), the growth is 25.6% (inactive).

With `CCc1cccc(Sc2cc(C(=O)N3Cc4ccc(OCCN(C)C)cc4C3)ccc2O)c1`, the growth is 25% (inactive).

`C=C1C(=O)O[C@H]2[C@H]1CC/C(COC(=O)NCCCCCCCCNC(=O)OC/C1=C/CC[C@@]3(C)O[C@H]3[C@H]3OC(=O)C(=C)[C@@H]3CC1)=C\CC[C@@]1(C)O[C@@H]21`: the growth was -27.5% (active).

Take `CC1CN=C(c2cccc(-c3ccc(-c4ccccc4)o3)c2)N1` (stereo not given): the growth was -16.5% (active).

For the molecule `CC12CCC(/C(=C/NNc3ccc([N+](=O)[O-])cc3[N+](=O)[O-])C1=O)C2(C)C` (stereo not given), the growth is 41.3% (inactive).

On to `Cn1ncc2ccc(-c3nc(-c4ccccc4)[nH]c3-c3n[nH]c(=O)n3C3CC3)cc21`, for which the growth was 93.5% (inactive).

With `CCOC(=O)CSc1nc2sc3c(c2c(=O)n1-c1ccc([N+](=O)[O-])cc1)CCCCC3`, the growth is 97% (inactive).

As for `OC(c1ccccc1)(c1ccccc1)c1ccccc1-c1ccccc1`, the growth is 84% (inactive).

Consider `Cc1nc2sc(C(=O)Nc3cccc(Cl)c3)c(N)c2cc1C(O)c1ccccc1` (stereo not given), for which the growth was 14.5% (inactive).

For `CCOC(=O)C1CCN(c2ccc(N3C[C@@H](CNCc4ccc(C(=N)N)cc4)OC3=O)cc2)CC1`, the growth was 101% (inactive).

On to `CCC(CC)(N(CC(=O)O)CC(=O)O)C(CC)(CC)N(CC(=O)O)CC(=O)O`, for which the growth was 107% (inactive).
